Common to all, as to assay: NCI-60 one-dose screen, 48 h (100 = growth as untreated, 0 = no growth, -100 = all killed)
Holding throughout (details): 10 µM unless noted

Assay [1] has as its system SK-MEL-2 melanoma.
For assay [2], the system named is EKVX NSCLC.
Assay [3] concerns SN12C renal.
Assay [4] deals with UO-31 renal.
In assay [5] the test system is ACHN renal.
Assay [6] deals with CAKI-1 renal.
The subject of assay [7] is A498 renal.
Assay [8] deals with CCRF-CEM leukemia.
For assay [9], the system named is MOLT-4 leukemia.
Assay [10] deals with SR leukemia.
Assay [11] relates to RPMI-8226 leukemia.
Assay [12] concerns OVCAR-8 ovarian.
Assay [13] has as its system OVCAR-5 ovarian.
Assay [14] has as its system OVCAR-4 ovarian.
The test system of assay [15] is SK-OV-3 ovarian.
Assay [16] deals with IGROV1 ovarian.
Assay [17] relates to OVCAR-3 ovarian.
Assay [18] concerns NCI/ADR-RES ovarian.
The subject of assay [19] is HS 578T breast.
Assay [20] deals with TK-10 renal.

About 83,000 compounds went through this panel and 20% of them were active in at least one assay; those are over-represented in the sample as a whole.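 Percent growth is the endpoint: 0 to 100 indicates growth inhibition (40 means 60% inhibition), 0 means no net growth, and negative values indicate cell death.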 Unmarked numbers belong to inactive results. Active and inactive are the calls of the source. The calls were made as follows: active = growth percent below 10; inactive = the rest.

Turning to `COc1ccc(S(=O)(=O)N2CC3(COC3)C2)cc1NC(=O)c1[nH]c(C)c2c1CCCCC2=O`, the growth is 62.7% in assay [1]; 58.2% in assay [2]; 54.9% in [3]; 40.4% in assay [4]; 60.4% in [5]; 20% in assay [6]. In addition, the growth was 69.8% in [7]; 72.5% in assay [8]; 76.4% in assay [9]; 51.3% in assay [10]; 25.8% in [11]; 54.2% in assay [12]. In addition, the growth in assay [13] was 61.1%; in assay [14], 56.6%; in assay [15] it was 39.8%; in assay [16], 44%; in [17] it was 54.4%; in assay [18], 91.1%.
Regarding `C=CC(COC(c1ccccc1)(c1ccccc1)c1ccccc1)N(CC)CC` (stereo not given), the growth in [1] is 85.8%; in assay [2], 76.1%; in assay [3], 58.3%; in [4], 59.4%; in [5], 81.7%; in [6], 67.1%. In addition, the growth in [7] is 73.8%; in assay [8], 59.3%; in [9] it was 8.88% (active); in assay [10] it was 44.7%; in assay [11], 10.6%; in assay [13], 66.1%. In addition, the growth in assay [14] is 67.9%; in [15] it was 75.5%; in assay [16] it was 62%; in assay [17] it was 71.9%; in assay [19], 85.7%; in [18], 62.4%.
Turning to `COc1cc(C(=O)/C=C/c2cccnc2Nc2ccc(Cl)cc2)cc(OC)c1OC`, the growth in [1] was -65% (active); in assay [2], 23.7%; in assay [3], -58.7% (active); in assay [4], -99.3% (active); in [5] it was -97.1% (active); in assay [6] it was -6.13% (active). Besides, the growth in assay [8] was -10.8% (active); in assay [10], 5.22% (active); in assay [11], -30.2% (active); in [12], -17.6% (active); in assay [13], -78.3% (active); in assay [14], -90.4% (active). Also, the growth in assay [15] is -5.2% (active); in assay [16] it was -60.9% (active); in assay [17], -97.1% (active); in assay [19] it was 29.4%; in assay [18], 3.59% (active).
As for `C=C(C)[C@@H]1CC[C@]2(C(N)=O)CC[C@]3(C)[C@H](CC[C@@H]4[C@@]5(C)C/C(=C/c6ccco6)C(=O)C(C)(C)[C@@H]5CC[C@]43C)[C@@H]12`, the growth is 99.5% in [1]; 89.8% in assay [2]; 96.1% in [3]; 84.4% in assay [4]; 84.4% in assay [5]; 59% in [6]. For the same molecule, the growth in [7] is 104%; in [8], 93.4%; in assay [9], 79.7%; in assay [11], 84.6%; in [12], 93.8%; in [13], 101%. In addition, the growth is 95.8% in [14]; 102% in [15]; 101% in [16]; 105% in assay [17]; 95.3% in assay [19]; 96.6% in assay [18].
In the case of `COc1cc2c(cc1O)CC[C@@H]1[C@@H]2CC[C@]2(C)[C@@H](OCCCN(C)C)CC[C@@H]12`, the growth in assay [1] was -85.9% (active); in assay [2], 0.0282% (active); in assay [4], -79.6% (active); in assay [20], -6.67% (active); in assay [5], -62.8% (active); in assay [6], 10.9%. The growth is -53.6% (active) in [7]; -7.19% (active) in assay [8]; -21.1% (active) in [9]; -36.2% (active) in [10]; -32.9% (active) in [11]; -34.2% (active) in [12]. The growth in assay [13] was 2.83% (active); in assay [14], -15% (active); in assay [15], -59.1% (active); in assay [16] it was -35.2% (active); in assay [17] it was -55.5% (active); in assay [19] it was -38.2% (active). Further, the growth in [18] is -23.4% (active).
Turning to `N#Cc1nnn(-c2ccc(S(N)(=O)=O)cc2)c1NC(=O)CCl`, the growth was 106% in [1]; 91.4% in [2]; 88.3% in assay [3]; 86.5% in assay [4]; 108% in [5]; 91.5% in [7]. Further, the growth in [8] was 88.8%; in [9], 92.4%; in assay [10], 96.1%; in assay [11], 91.4%; in assay [12], 101%; in assay [13], 96.6%. Moreover, the growth in assay [14] was 103%; in [15], 96.6%; in assay [16], 104%; in assay [17], 106%; in assay [19] it was 0.129% (active); in assay [18] it was 102%.
In the case of `NC(=NCCCOc1ccc(Cl)cc1)Nc1ccc(Cl)cc1`, the growth in [1] is 24.1%; in assay [2], 44.4%; in [4] it was 37%; in [20], 45.8%; in assay [5] it was 2.74% (active); in assay [6], 19.3%. Also, the growth is -12% (active) in assay [7]; 6.02% (active) in [8]; 4.83% (active) in [9]; 4.92% (active) in assay [10]; 15.1% in assay [11]; 60.4% in [12]. For the same molecule, the growth in [13] is 30.5%; in assay [14] it was 26.4%; in assay [15], 69.2%; in assay [16], 8.71% (active); in [17], 54.3%; in assay [19] it was 41.5%. Besides, the growth in assay [18] is 53.1%.
Regarding `COc1cc2nc(N3CCCC3)nc(NCC3CCCCC3)c2cc1OC`, the growth in [1] is -43.5% (active); in assay [2] it was 40.2%; in assay [3], 59.6%; in assay [4], 42.5%; in assay [5] it was 16.8%; in assay [6], 13.3%. The growth is -3.66% (active) in [7]; -9.68% (active) in assay [8]; -16.3% (active) in [9]; -38.2% (active) in assay [11]; 12.1% in assay [12]; 29.1% in assay [13]. In addition, the growth in [14] was 33.2%; in assay [15], 77.4%; in assay [16], 72.3%; in assay [17] it was 13.1%; in assay [19] it was -33.5% (active); in assay [18], 35.3%.

The values are drawn from PubChem BioAssay (NCI).
